SRC3 inh – human NCOA3 inhibition; HEK293 GAL4-SRC3 luciferase reporter, luminescence; inhibition, % at 3.6 µM; actives 0.17% (n = 360,000);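 active = inhibition above a per-campaign cutoff, the mean of all compounds plus 3 SD, cut at about 60% in these data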;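 also: higher means less SRC3-driven luciferase light from the GAL4 reporter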
Target sequence (Q9Y6Q9 whole entry, looked up, the tested form may be a part): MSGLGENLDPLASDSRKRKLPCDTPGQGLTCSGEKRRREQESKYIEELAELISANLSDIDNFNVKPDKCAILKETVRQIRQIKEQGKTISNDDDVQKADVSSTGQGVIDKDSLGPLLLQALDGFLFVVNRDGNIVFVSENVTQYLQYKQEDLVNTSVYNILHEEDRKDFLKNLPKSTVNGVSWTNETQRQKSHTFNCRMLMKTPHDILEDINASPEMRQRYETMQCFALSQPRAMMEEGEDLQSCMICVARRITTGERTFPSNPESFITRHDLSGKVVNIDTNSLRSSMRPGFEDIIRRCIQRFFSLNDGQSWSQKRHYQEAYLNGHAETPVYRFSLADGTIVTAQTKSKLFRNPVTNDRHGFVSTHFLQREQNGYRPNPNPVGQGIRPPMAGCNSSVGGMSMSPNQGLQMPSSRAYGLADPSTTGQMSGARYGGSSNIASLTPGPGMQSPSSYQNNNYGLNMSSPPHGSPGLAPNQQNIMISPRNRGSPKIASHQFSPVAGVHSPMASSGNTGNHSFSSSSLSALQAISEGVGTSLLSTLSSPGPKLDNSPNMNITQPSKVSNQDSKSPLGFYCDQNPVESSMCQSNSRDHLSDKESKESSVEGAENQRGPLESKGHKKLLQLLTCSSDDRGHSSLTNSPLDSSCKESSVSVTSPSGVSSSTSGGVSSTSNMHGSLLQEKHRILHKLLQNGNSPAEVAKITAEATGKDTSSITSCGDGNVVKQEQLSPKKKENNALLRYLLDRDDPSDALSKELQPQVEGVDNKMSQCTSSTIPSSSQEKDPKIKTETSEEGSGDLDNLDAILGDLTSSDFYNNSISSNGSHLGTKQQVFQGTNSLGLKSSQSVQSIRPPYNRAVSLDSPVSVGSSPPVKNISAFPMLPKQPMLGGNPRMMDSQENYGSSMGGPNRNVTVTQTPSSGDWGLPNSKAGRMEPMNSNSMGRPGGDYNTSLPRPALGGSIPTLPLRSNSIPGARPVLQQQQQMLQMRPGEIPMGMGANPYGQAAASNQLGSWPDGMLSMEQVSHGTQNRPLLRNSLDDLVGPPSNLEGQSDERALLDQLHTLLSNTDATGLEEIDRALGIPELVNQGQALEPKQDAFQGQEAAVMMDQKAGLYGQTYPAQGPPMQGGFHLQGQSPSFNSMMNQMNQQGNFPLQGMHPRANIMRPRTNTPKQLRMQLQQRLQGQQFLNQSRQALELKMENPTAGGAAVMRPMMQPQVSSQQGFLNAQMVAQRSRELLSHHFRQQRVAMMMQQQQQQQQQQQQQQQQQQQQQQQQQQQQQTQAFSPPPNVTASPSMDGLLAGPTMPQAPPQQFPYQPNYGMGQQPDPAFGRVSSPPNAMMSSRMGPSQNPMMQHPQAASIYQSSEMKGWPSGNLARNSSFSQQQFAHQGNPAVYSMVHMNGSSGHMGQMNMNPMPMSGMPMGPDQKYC
NR2F2 inh – NR2F2 (human) inhibition, primary screen; P24468; HEK293T NGFI-A luciferase reporter, luminescence; inhibition, % at 8.6 µM; actives 0.7% (n = 370,000); AID 686940;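 active = inhibition above a per-plate cutoff, mean inhibition of test wells between control levels plus 3 SD, cut at about 38% in these data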;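 also: cells cotransfected with COUP-TFII expression vector driving the NGFI-A reporter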
SRC1 inh – human NCOA1 inhibition. HEK293 GAL4-SRC1 luciferase reporter, luminescence. inhibition, % at 3.6 µM. actives 0.12% (n = 360,000). AID 588354;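 active = inhibition above the campaign mean plus 3 SD, with each screening campaign given its own cutoff, cut at about 60% in these data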
LRH-1 inv ag – NR5A2 inverse agonism in reporter assay; actives 0.13% (n = 360,000); inhibition, % at 3.6 µM; HEK293T StAR-luciferase reporter, LRH-1 transfected, 24 h; O00482;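 active = inhibition above the mean inhibition of all tested compounds plus 3 SD, cut at about 73% in these data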
GalR3 antag – blocks the human galanin receptor 3; O60755; HEK293 GalR3-CNG cAMP membrane potential fluorescence; galR3 body fused to GalR1 C-terminus; inhibition, % at 3 µM; actives 0.44% (n = 360,000); AID 651719;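 active = inhibition above the screen-wide average plus 3 SD, cut at about 13% in these data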;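 also: forskolin and galanin both at EC90 stimulate the cells; cAMP rise reported by CNG channel membrane potential dye signal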
SRC2 inh – inhibits human steroid receptor coactivator 2 | Q15596 | HEK293 GAL4-SRC2 luciferase reporter, luminescence | inhibition, % at 9 µM | actives 0.17% (n = 370,000) | AID 651957;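 active = inhibition above the mean inhibition of all tested compounds plus 3 SD, set per campaign, cut at about 52% in these data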
Of the large screens only hits and unclear results are named; the others gave an inactive call. Hits are enriched below; roughly 1.1% of the tested compounds scored in any of these assays.

COC(=O)c1cc2c(c3c4cc(OC)ccc4n(S(=O)(=O)c4ccc(C)cc4)c13)C(=O)N(Cc1ccccc1)C2	none (no result: SRC3 inh, SRC1 inh, LRH-1 inv ag)
CCc1ccc(CCNC(=O)OCCCN2CCC3(CCC(C)CC3)C2=O)cc1 (stereo not drawn)	none (no result: SRC3 inh, SRC1 inh, LRH-1 inv ag, GalR3 antag)
CC(=O)N(Cc1ccc(F)cc1)C1=C(NCCc2ccccc2)C(=O)c2ccccc2C1=O	NR2F2 inh 55
COC(=O)[C@]12C[C@H](CC(=O)N3CCSCC3)C(=O)N(CCC3=CCCCC3)C1=C[C@H](COCc1ccccc1)O[C@@H]2C	none (no result: SRC3 inh, SRC1 inh, LRH-1 inv ag)
CCc1ccc(/C=C2\SC(=S)N(CCCC(=O)NC3=NCCS3)C2=O)cc1	SRC2 inh 55
COc1cc2c(cc1OC)-c1cc(N3CCc4ccccc43)nc(=O)n1CC2	none
Cc1csc2c(N3CCN(S(=O)(=O)c4ccc(Cl)cc4)CC3)ncnc12	none
c1ccc(-c2csc3ncnc(NCCCN4CCOCC4)c23)cc1	none
Cc1[nH]c2ccccc2c(=O)c1C(=O)/C=C/c1ccccc1	SRC3 inh 72.2, SRC1 inh 64.1, SRC2 inh 65.2
C=C1C(=O)[C@]23C[C@H]1CCC2[C@@]1(C)C(C[C@@H]3O)[C@](C)(C(=O)OC)CC[C@@H]1O (stereo partly drawn)	SRC2 inh 64
O=S(=O)(Nc1cc(Sc2cccc3cccnc23)c(O)c2ccccc12)c1ccccc1	SRC2 inh 94.9 (no result: SRC3 inh, SRC1 inh, LRH-1 inv ag)
COc1ccc(CCNC(=O)c2nnn(-c3ccc4c(c3)OCCO4)c2N)cc1OC	NR2F2 inh 93.3, SRC2 inh 55.2
CC1=C(C(=O)OCc2ccc3c(c2)OCO3)C(c2ccc(O)c([N+](=O)[O-])c2)NC(=O)N1 (stereo not drawn)	SRC2 inh 56
COc1cc(CCC(=O)Nc2ccc(S(=O)(=O)N3CCCC3)cc2)cc(OC)c1OC	none
O=C(N/N=C\c1ccc(-c2ccccc2[N+](=O)[O-])o1)C1COc2ccccc2O1 (stereo not drawn)	none
O=Cc1c(Cl)nc2ccccn12	none
O=C(CCN1C(=O)C2C3C=CC(C3)C2C1=O)N1CCN(c2ccccn2)CC1 (stereo not drawn)	none
COc1ccc(C)c2sc(N3CCCC3)nc12	none
COc1cc(C(=O)/C=C/c2cccnc2)c([N+](=O)[O-])cc1OC	SRC2 inh 60.6
COc1ccc(NC(=O)c2ccccc2-c2ccccc2C(=O)O)cc1	none
CC(=O)c1cc(-c2cc(C(=O)O)cc([N+](=O)[O-])c2)c(=O)n2c1CCC2	none (no result: SRC3 inh, SRC1 inh, LRH-1 inv ag, GalR3 antag)
CC(C)NS(=O)(=O)c1cccc2nsnc12	GalR3 antag 13.7
N=c1c2c(n(Cc3ccc(F)cc3)c3c1CCC3)CCC2	LRH-1 inv ag 74.5
Cc1nnc(SC(=O)N2c3ccccc3Sc3ccccc32)s1	SRC3 inh 65, SRC2 inh 60
CC[C@]1(c2ccc(C)cc2)C(=O)N(C(=O)OC(C)C)N1C(=O)OC(C)C	none (no result: SRC3 inh, SRC1 inh, LRH-1 inv ag, GalR3 antag)
COc1cccc(N2C(=O)CC(NNC(=O)c3cccs3)C2=O)c1 (stereo not drawn)	SRC2 inh 100
C=CCN1C(=O)/C(=C2/Sc3ccccc3N2CC)SC1=S	none
Cc1ccc(-n2c(COc3ccccc3)nnc2SCC(=O)Nc2ccccc2-c2ccccc2)cc1	none (no result: SRC3 inh, SRC1 inh, LRH-1 inv ag, GalR3 antag)
CC(C)[C@H](CO)N(Cc1cccc(F)c1)c1nc(Nc2cccc(Cl)c2)c2ncn(C(C)C)c2n1	none
CN(C)c1ccc(/C=C/c2ccc3c4ccccc4ccc3[n+]2-c2ccccc2)cc1	SRC3 inh 77, NR2F2 inh 85, SRC1 inh 71, LRH-1 inv ag 91, GalR3 antag 18
COc1ccc(NC(=O)COC(=O)Cn2cnc3ccccc32)cc1	none
Oc1ccc(N=Nc2ccc3c(c2)OCCO3)c2cccnc12	SRC2 inh 52
Cc1csc(SCC(=O)Nc2sc3c(c2C#N)CCC3)n1	none
CCC(C)Oc1cc(-c2ccnc(Nc3cccc(Cl)c3)n2)ccn1 (stereo not drawn)	none
COc1ccc(C)cc1S(=O)(=O)N1CCc2ccccc2C1	none
Cc1nccn1CCCNC(=O)c1nc(Cn2cc([N+](=O)[O-])cn2)no1	GalR3 antag 13
Cc1cc(C=C2C(=O)c3ccccc3C2=O)c(C)n1-c1ccccc1	SRC3 inh 85
S=c1[nH]nc(C2CCCCC2)n1/N=C/c1ccncc1	SRC3 inh 69, SRC1 inh 71
O=C(Nc1ccc(Oc2ccccc2)nc1)C1CCN(Cc2ccccc2)CC1	none
CCOC(=O)c1ccc(NC(=O)C2CCN(S(=O)(=O)c3ccccc3)CC2)cc1	none (no result: GalR3 antag)
COc1ccc(C(=O)C2(C(=O)Nc3cc(C)cc(C)c3)CC(c3ccccc3C(F)(F)F)=NO2)cc1 (stereo not drawn)	none (no result: SRC3 inh, SRC1 inh, LRH-1 inv ag, GalR3 antag)
COc1cc2c(cc1OC)/C(=C/C(=O)c1ccc(F)cc1)NCC2	GalR3 antag 14.8
COc1ccc(Cn2c(NC(=O)c3ccccc3)nc(Cc3ccccc3)c2-c2ccccc2)cc1	none (no result: SRC3 inh, SRC1 inh, LRH-1 inv ag, GalR3 antag)
COCCSc1ncccc1-c1nc2ccccc2[nH]1	none (no result: SRC3 inh, SRC1 inh, LRH-1 inv ag, GalR3 antag)
CCCOC(c1ccccc1)(c1ccc(C(F)(F)F)cc1)C(Oc1nc(C)cc(C)n1)C(=O)O (stereo not drawn)	SRC3 inh 71.0, SRC1 inh 61.0, LRH-1 inv ag 81.1
O=C(N/N=C/c1ccc([N+](=O)[O-])s1)c1ccccc1Br	none
COc1ccc(C(=O)Nc2ccc(-c3ccc(C)o3)cc2)cc1S(=O)(=O)N1CCOCC1	NR2F2 inh 75, GalR3 antag 94
CN(C)CCNc1ccc(CO)c2sc3ccc(O)cc3c(=O)c12	SRC1 inh 79
N#CC(c1ccc(Cl)cc1)c1ccc2c(C(F)(F)F)cc(C(F)(F)F)nc2n1 (stereo not drawn)	SRC3 inh 76.3, NR2F2 inh 57.6, SRC1 inh 65.5, GalR3 antag 36.4
COc1cccc2nc3c(C(=O)NCCN(C)C)cccc3cc12	SRC1 inh 63
CCC[C@H]1[C@@H](NS(=O)(=O)c2ccccc2[N+](=O)[O-])CC[C@@]23CCCN2C(=O)CCC[C@@H]13	none (no result: SRC3 inh, SRC1 inh, LRH-1 inv ag, GalR3 antag, SRC2 inh)
CC(=NNC(=S)Nc1ccc(C)cc1)c1ccccn1	SRC3 inh 67.7, SRC1 inh 70.4
COc1cc(C(=O)NC2CCN(C)CC2)ccc1Nc1ncc2c(n1)N(Cc1ccccc1)CCC(=O)N2C	none
c1ccc(-c2cccc(-c3ccccn3)n2)nc1	SRC3 inh 84, SRC1 inh 81, LRH-1 inv ag 98 (no result: NR2F2 inh, GalR3 antag, SRC2 inh)
Cn1c(=O)c2c(nc(CN3CCOCC3)n2CC(=O)c2ccccc2)n(C)c1=O	LRH-1 inv ag 96.2
CCN(CC)S(=O)(=O)c1ccc(C(=O)NCCCn2ccnc2)cc1	none
Cc1ccc(-c2csc(NC(=O)c3cc([N+](=O)[O-])ccc3N3CCOCC3)n2)cc1	none
O=C(OCc1ccccc1)c1ccc(NCc2cc(O)ccc2O)cc1	NR2F2 inh 56, SRC2 inh 83

From PubChem BioAssay
